High-throughput results: PubChem BioAssay, Fisher Drug Discovery Resource Center
Many of the other results were omitted from the sample, so hits are more common in it than they were.
mcGAS MS inh: inhibitors of Mus musculus cyclic GMP-AMP synthase, initial high-throughput assay, cell-free, RapidFire MS | inhibition, % at 12.5 µM | recombinant mouse cGAS, cGAMP by RapidFire MS | AID 1259397, 2018 | 130,000 tested, 0.18% active | Q8C6L5;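 active means inhibition of cGAS enzyme activity at or above 60%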;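 further: enzyme stimulated by 45 bp dsDNA with ATP and GTP substrates; cGAMP share of summed cGAMP plus half ATP and half GTP signals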
Target sequence (Q8C6L5 whole entry, looked up): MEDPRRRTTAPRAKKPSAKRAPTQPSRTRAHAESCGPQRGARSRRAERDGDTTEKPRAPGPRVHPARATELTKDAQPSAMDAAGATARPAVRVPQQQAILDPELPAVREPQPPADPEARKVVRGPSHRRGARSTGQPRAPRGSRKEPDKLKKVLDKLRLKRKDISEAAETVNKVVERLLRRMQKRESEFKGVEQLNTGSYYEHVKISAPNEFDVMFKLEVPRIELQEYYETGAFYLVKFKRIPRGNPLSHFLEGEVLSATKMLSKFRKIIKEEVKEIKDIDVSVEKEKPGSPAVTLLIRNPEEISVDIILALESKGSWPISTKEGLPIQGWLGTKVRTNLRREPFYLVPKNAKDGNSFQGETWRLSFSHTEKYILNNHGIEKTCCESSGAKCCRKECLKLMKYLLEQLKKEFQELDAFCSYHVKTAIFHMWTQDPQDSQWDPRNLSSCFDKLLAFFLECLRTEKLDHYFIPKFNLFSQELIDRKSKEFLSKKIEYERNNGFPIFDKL
* hit, by the source's call; ! = a repeat was not active.

O=C(CCc1nnc(Cc2ccc3c(c2)OCO3)o1)N1CCc2ccccc2C1 was read as mcGAS MS inh 6.
For Cc1ccc(-c2ccc(=O)n(CCCNC(=O)Nc3ccc(F)c(F)c3)n2)cc1 the results were mcGAS MS inh 8.
For COC(C)c1ccc(-c2ccc(NC(=O)CN)c(F)c2)cc1 (configuration not stated) the results were mcGAS MS inh 4.
CCCOC(=O)C1=C(C)N(C)C(=O)NC1c1ccc([N+](=O)[O-])cc1 (configuration not stated) was read as mcGAS MS inh 2.
`CCOC(=O)C=C1SCC(=O)N1CC(=O)OCC` gave mcGAS MS inh -8.
For Cc1ccc([N+](=O)[O-])cc1N=Cc1nc(-c2ccccc2F)oc1O the results were mcGAS MS inh 81*.
Cc1ccc(S(=O)(=O)C(C)c2ncc(C(C)(C)C)o2)cc1C (configuration not stated) was read as mcGAS MS inh -14.
`CC(=O)Nc1ccc(S(=O)(=O)Oc2cccc(CNCCN(C)C)c2)cc1` gave mcGAS MS inh -3.
Cc1ccc(OCc2occc2C(=O)N2CCc3c(nc[nH]c3=O)C2)cc1 was read as mcGAS MS inh -5.
`Nc1nnc(SCC(=O)N2CCOCC2)s1` gave mcGAS MS inh -23.
Screening Cc1nnc(NC(=O)c2cccc(C(=O)O)c2)s1 returned mcGAS MS inh 2.
Screening O=c1cc(-c2ccccc2)n2c(=S)[nH]nc2[nH]1 returned mcGAS MS inh 68*.
Cc1ccc2c(c1)N(C)C(=O)c1cc(NS(=O)(=O)C(C)C)ccc1O2 was read as mcGAS MS inh 2.
COc1ccc(C(=O)Nc2nccs2)c(OC)c1 was read as mcGAS MS inh -1.
For CCOC(=O)c1c(NC(=O)c2cc3ccccc3o2)sc(C(N)=O)c1C the results were mcGAS MS inh -5.
Screening CC1=C(c2ccc(Cl)cc2)[N+](=O)C(C)(c2ccc(Br)cc2)N1[O-] (configuration not stated) returned mcGAS MS inh 90*.
For CC1(C)Cc2ccccc2C2=CC(=O)C(=O)N21 the results were mcGAS MS inh -8.
Screening CCOC(=O)C1=C(C)NC(C)=C(C(=O)OC)C1c1cccc([N+](=O)[O-])c1 (configuration not stated) returned mcGAS MS inh -13.
For c1ccc2c(c1)OCC(c1nn3c(CN4CCOCC4)nnc3s1)O2 (configuration not stated) the results were mcGAS MS inh 16.
`CN(C)CCCNC(=O)c1cccnc1Oc1ccc(Br)cc1F` gave mcGAS MS inh -5.
For CC(C)c1noc(C(C)N2CCN(c3ncnc4[nH]ccc34)CC2)n1 (configuration not stated) the results were mcGAS MS inh -3.
Screening CCC1(CC)N([O-])C(C)=C(c2ccccc2)[N+]1=O returned mcGAS MS inh 79*.
`CC1Sc2ccccc2N(Cc2ccc(F)c(Cl)c2)C1=O` (configuration not stated) gave mcGAS MS inh 24.
`COc1cccc2c1C(=O)c1c(O)c3c(c(O)c1C2=O)C[C@@](O)(C(=O)CO)C[C@@H]3O[C@H]1C[C@H](N)[C@@H](O)[C@H](C)O1` gave mcGAS MS inh 98*!.
For CN(Cc1ccc(-c2nc(-c3ccncc3)cc(=O)[nH]2)cc1)Cc1ccoc1 the results were mcGAS MS inh -19.
For Cc1cc(N2C(=O)c3oc4ccccc4c(=O)c3C2c2cccc(Cl)c2)no1 (configuration not stated) the results were mcGAS MS inh -1.
For CCOC(=O)c1[nH]nc2c1CC/C2=C\c1ccccc1 the results were mcGAS MS inh 1.
For O=C1NC2(CCOc3ccccc32)C(=O)N1Cc1coc(-c2cccs2)n1 (configuration not stated) the results were mcGAS MS inh 95*.
For N#Cc1c(C2CCOC2)cc(-c2ccc(O)cc2)nc1N (configuration not stated) the results were mcGAS MS inh -14.
Screening COc1ccc2cc(CN3CCCN(c4ccncc4)CC3)c(=O)[nH]c2c1 returned mcGAS MS inh 60*.
For Cn1ccnc1SCCNC(=O)c1cn(CC2CCCCC2)nn1 the results were mcGAS MS inh -19.
For CC1Oc2ccccc2N(Cc2ccccc2Cl)C1=O (configuration not stated) the results were mcGAS MS inh -15.
Screening CCC1=NN2C(=N)/C(=C/c3cccs3)C(=O)N=C2S1 returned mcGAS MS inh 97*.
CCOC(=O)CN1C(=O)CSC1=CC#N was read as mcGAS MS inh 82*.
For N[n+]1cnn(CC(=O)c2ccccc2Br)c1 the results were mcGAS MS inh 98*.
CCSc1nnc2c3ccccc3n(C)c2n1 was read as mcGAS MS inh -8.
`CCCCn1c(N)cc(=O)[nH]c1=O` gave mcGAS MS inh -4.
`N=C1/C(=C/c2cccs2)C(=O)N=C2SC(c3ccccc3)=NN12` gave mcGAS MS inh 45.
Screening Cn1c(NC(=O)C2CCCN(S(C)(=O)=O)C2)nc2cc(Cl)ccc21 (configuration not stated) returned mcGAS MS inh 9.
Screening COCCN1CCC(CNC(=O)CCOc2cccc(C)c2C)C1 (configuration not stated) returned mcGAS MS inh -3.
Screening CC1C(c2cccs2)=[N+]([O-])C(C)(c2ccc(Br)cc2)N1O (configuration not stated) returned mcGAS MS inh -19.
For Cc1ccc(N(C)C(=O)N2CCN(C(=O)N(C)c3ccc(C)cc3)CC2)cc1 the results were mcGAS MS inh -14.
For CCC(=O)Nc1ccc(C(=O)Cn2cc(Br)cn2)cc1 the results were mcGAS MS inh -1.
Screening CC(C)OC(=O)C(C#N)=Cc1ccc([N+](=O)[O-])o1 returned mcGAS MS inh 64*.
Screening CCOC(=O)c1cccc2c1-c1ccccc1/C2=N/O returned mcGAS MS inh -16.
CC1CN(C(C)CNCc2cn(C)nc2-c2ccncc2)CC(C)O1 (configuration not stated) was read as mcGAS MS inh -15.
`Cn1ccsc1=NC(=O)c1ccc(NC(=O)OC(C)(C)C)cc1` gave mcGAS MS inh -14.
For CCN(CC)CCNC(=O)c1cnc(C(C)(C)C)s1 the results were mcGAS MS inh -20.
`CCc1c(C)nn(CC(=O)N2CCCC(c3nn(C)c(=O)n3CC)C2)c1C` (configuration not stated) gave mcGAS MS inh -31.
Screening CS(=O)(=O)c1ncc2c(n1)c(=O)c(C#N)c1[nH]c3ccccc3c(=O)n12 returned mcGAS MS inh 67*.
`O=C1NC(=S)SC1=Cc1ccccc1Cl` gave mcGAS MS inh 48.
COc1cccc(-c2nc(-c3c[nH]c4ccccc34)cs2)c1OC was read as mcGAS MS inh -2.
For N#Cc1ccc(Oc2ncccc2[N+](=O)[O-])c(Cl)c1 the results were mcGAS MS inh -7.
Cc1c(CC(C)C)nc(N)c(C#N)c1-c1ccccc1Cl was read as mcGAS MS inh -4.
Screening Cc1nc(CN2CCC(C(=O)NCCC3=CCCCC3)CC2)cs1 returned mcGAS MS inh -5.
O=c1cc(CCn2cccn2)nc(-c2ccc(CN3CCC[C@@H]3CO)cc2)[nH]1 was read as mcGAS MS inh 89*.
For O=C(c1ccc(S(=O)(=O)Nc2cccnc2)o1)N1CCCC1 the results were mcGAS MS inh -4.
